Experimental data: PubChem BioAssay (EPA / NIEHS)
Results filed as inconclusive are left out. The source made the active and inactive calls. How the source made its calls, unless noted: active means hit-call score of the fitted dose curve at least 0.9, where 1 is the maximum; inconclusive means response in the unintended direction; inactive means score below 0.9.

Assay: CCTE_Harrill_HTTr_Apoptosis_MCF7: CCTE's 6-hour Apoptosis Assessment for the High-Throughput Transcriptomics (HTTr) Platform, in MCF-7 cells cultured in DMEM + 10% fetal bovine serum, Harrill Lab (AID 2284011; active means hit-call score of the fitted dose curve at least 0.9, where 1 is the maximum; inactive means score below 0.9)
Summary of the method: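 MCF-7 cells in DMEM + 10% FBS exposed 6 h to chemicals over an eight-point dilution series. Caspase-3/7 activation imaged by high-content CellEvent Green staining; fitted bidirectionally versus DMSO.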

SMILES	outcome
CC(C)(c1ccc(OCC2CO2)cc1)c1ccc(OCC2CO2)cc1 (configuration not stated)	inactive
COc1cc(-c2ccc(N)c(OC)c2)ccc1N	inactive
CCSC(C)CC1CC(=O)C(C(CC)=NOC/C=C/Cl)=C(O)C1 (configuration not stated)	inactive

Assay: CCTE_Harrill_HTTr_CellCount_MCF7: CCTE's Cell Proliferation Assessment for the High-Throughput Transcriptomics (HTTr) Platform, Harrill Lab (AID 2284012);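 further: count of Hoechst-stained nuclei per well by high-content imaging in MCF-7 cells; cells exposed to compound for six hours; intended direction is loss of nuclei count meaning fewer cells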
Summary of the method: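 Nuclei counting (Hoechst, high content imaging) in MCF-7 after a 6 h treatment at eight concentrations. Activity fitted bidirectionally, DMSO as negative control.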

SMILES	outcome	AC50
CC12CC1(C)C(=O)N(c1cc(Cl)cc(Cl)c1)C2=O (configuration not stated)	inactive	–
CC(C)(OO)c1ccccc1	inactive	–
O=C(O)C(Cl)(Cl)Cl	inactive	–
ClC1(Cl)C2(Cl)C3(Cl)C4(Cl)C(Cl)(Cl)C5(Cl)C3(Cl)C1(Cl)C5(Cl)C24Cl (configuration not stated)	inactive	–
CCOP(=S)(OCC)Oc1nc(Cl)c(Cl)cc1Cl	inactive	–
CCC(=O)C(CC(C)N(C)C)(c1ccccc1)c1ccccc1 (configuration not stated)	inactive	–
C=C(C)C(=O)[O][Sn]([CH2]CCC)([CH2]CCC)[CH2]CCC	–	11 µM (active)
COP(=S)(OC)Oc1cc(Cl)c(Cl)cc1Cl	inactive	–
COc1cc(-c2ccc(N)c(OC)c2)ccc1N	inactive	–
